AMA1 RON2 block: qHTS for Inhibitors of AMA1-RON; Towards Development of Antimalarial Drug Lead: Primary Screen | Plasmodium falciparum AMA1 (3D7) - RON2 peptide interaction | AlphaScreen AMA1-biotinylated RON2 peptide binding | Potency, µM (top dose mostly 58.2 µM), for the others: at the top dose activity change, negative = inhibition, most hits filed as inhibitors | actives 0.2% (n = 360,000) | AID 720542, 2013;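 further: 0% = vehicle wells and -100% = peptide control; nearly all actives have a fitted effect of over 45% in size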
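AMA1 (3D7) with his tag at 25 nM final met compounds first, then biotinylated RON2 peptide at 25 nM; detection used donor plus acceptor beads, 10 µg/mL apiece, read by AlphaScreen after 30 min at room temperature.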
AmpC detergent: qHTS Inhibitors of AmpC Beta-Lactamase (assay with detergent). P00811. AmpC hydrolysis of nitrocefin, absorbance 480 nm, 0.01% Triton. Potency, µM (series often up to 114 µM), inactives show at the highest dose activity change, negative = inhibition, usual class: inhibitors. actives 0.041% (n = 370,000). AID 485294, 2010;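 further: 0% = no-compound wells and -100% = no-enzyme wells; nearly all actives have a fitted effect of over 25% in size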
Target sequence (P00811 whole entry, looked up): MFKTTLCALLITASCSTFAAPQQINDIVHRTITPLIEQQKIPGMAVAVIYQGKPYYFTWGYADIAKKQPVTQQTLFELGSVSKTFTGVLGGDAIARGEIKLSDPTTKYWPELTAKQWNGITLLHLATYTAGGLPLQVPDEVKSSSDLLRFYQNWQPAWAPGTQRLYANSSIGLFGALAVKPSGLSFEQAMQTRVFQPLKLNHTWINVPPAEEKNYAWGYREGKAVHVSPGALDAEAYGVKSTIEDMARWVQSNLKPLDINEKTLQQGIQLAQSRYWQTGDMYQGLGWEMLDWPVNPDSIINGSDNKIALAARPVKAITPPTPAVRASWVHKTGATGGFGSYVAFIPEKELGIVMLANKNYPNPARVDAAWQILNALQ
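AmpC (5.3 nM in the dispensed reagent) in 20 mM phosphate pH 7.0 with 0.01% (detergent screen) or 0.0001% Triton X-100 was preincubated with compounds for 15 min at room temperature. Nitrocefin was then added from an 800 uM solution, and hydrolysis was followed at 480 nm.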
Pf growth 96h: Primary qHTS for delayed death inhibitors of the malarial parasite plastid, 96 hour incubation. P. falciparum luciferase reporter growth, 96 h. Potency, µM (series often up to 28.7 µM), for inactives: at the highest dose activity change, negative = inhibition, hits mostly inhibitors. actives 6.9% (n = 320,000). AID 504834, 2011
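Readout is luminescence from an integrated firefly luciferase in P. falciparum. Red cells, 2% hematocrit and 0.05% parasitemia final, were cultured with compound through two parasite generations (96 hours) at 37 C, 5% CO2.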
AmpC no deterg: qHTS Inhibitors of AmpC Beta-Lactamase (assay without detergent); P00811; AmpC nitrocefin hydrolysis, absorbance 480 nm, 0.0001% Triton; Potency, µM (doses to about 57.1 µM), inactives show at the highest dose activity change, negative = inhibition, usual class: inhibitors; actives 0.52% (n = 330,000);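 further: plate controls were no compound for no effect and no enzyme for full effect; nearly all actives have a fitted effect of over 20% in size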
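AmpC (5.3 nM in the dispensed reagent) in 20 mM phosphate pH 7.0 with 0.01% (detergent screen) or 0.0001% Triton X-100 was preincubated with compounds for 15 min at room temperature. Nitrocefin was then added from an 800 uM solution, and hydrolysis was followed at 480 nm.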
HCV inh: qHTS Assay for Inhibitors of Hepatitis C Virus (HCV). Potency, µM (doses to about 41.8 µM), without a hit: top-dose activity change, negative = inhibition, usual class: inhibitors. actives 3.4% (n = 340,000). AID 651820, 2012. Huh7.5.1 HCVcc-Cre infection, luciferase reporter, 44 h
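Infectious HCVcc-Cre (~0.5 moi) was added to cells just after compound, with cells seeded 4 h earlier at 1,000 per well. Luciferase activity after 44 h culture reported infection; substrate was incubated 15 min at room temperature before reading.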
Pf growth 48h: Primary qHTS for delayed death inhibitors of the malarial parasite plastid, 48 hour incubation; Potency, µM (highest dose often 28.7 µM), without a hit: at the highest dose activity change, negative = inhibition, actives largely listed as inhibitors; AID 504832, 2011; actives 5.9% (n = 310,000); P. falciparum luciferase growth in erythrocytes, 48 h
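Read-out is firefly luciferase luminescence from an integrated reporter in P. falciparum, so falling signal marks reduced parasite growth. Infected erythrocytes were at 2% hematocrit and 0.1% parasitemia (final) in Albumax-supplemented RPMI 1640.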
Numbers without * were called inactive; ? = inconclusive; . = no result given; [ ] = remark or other dose. Most compounds without a hit are left out; they make up all but 11% or so of the library. The call rests on the fitted dose curve; in most records, active means well fitted curve in the direction sought with a large enough effect; inconclusive means small, poorly fitted or top-dose-only effect, or another doubt; inactive means no such curve, though single readings can be large; an effect the other way counts as inactive or inconclusive. Unless noted, on the % scale 0 is the no-effect control and ±100 the full control effect; potency means the concentration at half of the fitted maximal effect.

SMILES | AMA1 RON2 block | AmpC detergent | Pf growth 96h | AmpC no deterg | HCV inh | Pf growth 48h
CCCN(CCC)CCCNC(=O)c1cc2c(=O)oc3ccc(C)cc3c2s1 | . | -8.7% | . | . | . | .
CN(C)CCCN(C(=O)c1ccc(N2C(=O)CCC2=O)cc1)c1nc2c(F)cccc2s1 | -3.0% | -10.9% | -4.8% | 18.3% | -12.1% | 9.3%
Cc1ccc(N/C(N)=N/c2nc3c(c(=O)[nH]2)CCCC3)c(C)c1 | -2.5% | 0.8% | 71.0% | -20.3% | -1.8% | ?
O=C(Cn1c(=O)oc2ccccc21)NCc1cccc(Cl)c1 | . | 13.2% | . | . | . | .
Cc1ccc(-c2nnc(SCc3ccccc3C#N)o2)cc1 | . | -0.2% | . | . | . | .
N/N=C1\CCCc2c1[nH]c1ccc([N+](=O)[O-])cc21 | 0.0% | -5.3% | 107.6% | -24.5% | -18.0% | 76.3%
COc1ccc(CNC(=O)CN(c2ccc(C(C)C)cc2)S(=O)(=O)c2c(C)noc2C)cc1 | -4.3% | 1.8% | ? | 9.0% | 10µM* | -14.0%
Cc1ccccc1C(=O)NCC(=O)Nc1ccc(C)c(S(=O)(=O)N2CCCCCC2)c1 | 19.9% | -9.2% | ? | -2.4% | 8.91µM* | -6.8%
COc1ccc(C2CC(c3cccs3)=NN2C(=O)CSc2nc(=O)n3cc(C)ccc3n2)cc1 (configuration not stated) | 2.9% | 5.6% | 8.28µM* | 128.3% | ? | 10.4µM*
CCN1C(=O)C(CC(=O)Nc2ccc(OC)cc2)N(Cc2ccc(OC)c(OC)c2)C1=S (configuration not stated) | ? | 0.4% | ? | 71.2% | -0.9% | 10.4µM*
O=C1NCCOC(=O)[C@H](Cc2ccc(F)cc2)C/C=C\C[C@@H]1CC(=O)N(CCO)Cc1ccccc1 | -6.4% | . | . | 256.6% | 11.2µM* | .
COc1cc(OC)c2ccc(=O)oc2c1C(CC(=O)N1CCOCC1)c1ccc2c(c1)OCO2 (configuration not stated) | -1.8% | -1.2% | ? | 66.8% | -8.4% | -19.9%
COc1ccc(OC)c(CN2CCCC(C(=O)c3ccccc3SC)C2)c1 (configuration not stated) | -28.1% | -5.2% | 0.0% | 20.2% | 10µM* | ?
Oc1cc2c(cc1O)C(c1ccccc1)CNCC2 (configuration not stated) | 16.4% | . | . | . | -22.5% | .
COc1ccc(CCNC(=O)c2cc(-c3ccc(Cl)cc3)on2)cc1OC | . | 9.1% | . | . | . | .
COc1ccc2ccccc2c1/C=N/N1C(=O)CSC1=S | 28.8% | -7.2% | -1.1% | 15.8µM* | ? | 12.4%
CCCCNC(=O)c1cc2cccc([N+](=O)[O-])c2[nH]1 | 0.3% | 3.7% | ? | -49.2% | ? | 2.62µM*
CCOC(=O)Cc1csc(SCC(=O)Nc2cccc(Cl)c2)n1 | 1.7% | -10.3% | 42.3% | -17.2% | -7.5% | .
CC(=O)NC1=NN(C(C)=O)C2(CCCCC2)S1 | -7.3% | ? | -12.2% | -8.8% | 2.82µM* | -15.6%
Cc1onc(-c2ccccc2Cl)c1C(=O)NCc1ccccn1 | 11.9% | ? | . | -6.0% | 0.2% | -6.5%
Cc1ccc(N2CCn3c2nc2c3c(=O)n(Cc3cccc(Cl)c3)c(=O)n2C)cc1C | . | 2.9% | . | . | . | .
COc1ccccc1CNC(=O)c1c(-c2ccccc2Cl)noc1C | -3.7% | 4.9% | 57.2% | -6.3% | -24.5% | 10.4µM*
C=CC[n+]1c(-c2ccc(Cl)cc2Cl)csc1Nc1ccc(NC(C)=O)cc1 | ? | 1.6% | -81.3% | 81.8% | ? | ?
CC(C)(C)OC(=O)C[C@@H]1C/C=C\C[C@H](CC(=O)N(CCO)Cc2ccccc2)C(=O)N2CCC[C@H]2COC1=O | 18.4% | . | . | 157.0% | 1.12µM* | .
COc1ccccc1OCCCCNC(C)(C)C | 1.1% | -12.6% | 54.6% | -1.7% | 5.2% | 5.2%
SMILES | AMA1 RON2 block | AmpC detergent | Pf growth 96h | AmpC no deterg | HCV inh | Pf growth 48h
COc1cccc(OCc2cc(C(=O)NCc3ccccn3)no2)c1 | 48.9% | 1.8% | 61.2% | -14.0% | 1.6% | 18.3%
Cc1ccc2c(=O)c(C(=O)c3ccccc3)cn(CC(=O)Nc3ccc4c(c3)OCCO4)c2n1 | . | 15.9% | . | . | . | .
CC(C)Cn1c(N)c(C(=O)NCCN2CCOCC2)c2nc3ccccc3nc21 | 26.4% | 3.0% | 18.1% | 490.5% | 13.8% | 3.7µM*
Cc1cc(C)n(-c2nc(NCCCO)c3c4c(sc3n2)CCCC4)n1 | 7.1% | -11.7% | 57.7% | 160.0% | 7.08µM* | .
CN1CCN(c2c(/C=N/O)c3ccccc3n2C)CC1 | -2.4% | 1.0% | 21.7% | -4.8% | -17.8% | 0.0%
CCOc1ccc(CCNC(=O)CN2CCN(Cc3ccc(Cl)cc3)C2=O)cc1OCC | . | 11.7% | . | . | . | .
O=S(=O)(CCc1nc2ccccc2[nH]1)c1ccc(Br)cc1 | 11.3% | -11.3% | 10.4µM* | -48.9% | 11.8% | ?
Cc1ccc2nc(N(CCCN(C)C)C(=O)c3ccc4c(c3)CCCC4)sc2c1 | ? | 3.7% | 1.85µM* | 222.1% | 11.2µM* | 10.4µM*
COc1ccc(CNC(=O)CN(c2ccc(C)cc2)S(=O)(=O)c2c(C)noc2C)cc1 | 6.0% | -1.1% | 68.6% | 2.5% | 0.7% | -12.5%
C/C(=N\Nc1cc(N2CCOCC2)ncn1)c1cccc([N+](=O)[O-])c1 | -2.7% | -7.2% | 28.9% | -11.1% | -0.2% | -10.1%
Cc1onc(-c2ccccc2Cl)c1C(=O)NC(=S)Nc1ccccc1F | 86.1% | 5.5% | 46.0% | -8.2% | -6.1% | 4.15µM*
COCCNC(=O)c1ccc2nc(CCc3ccccc3)oc2c1 | . | 15.1% | . | . | . | .
COc1ccc(-c2cc3ccc(O)c(CN4CCN(C)CC4)c3oc2=O)cc1OC | . | -0.9% | . | . | . | .
OC1c2cc(Br)ccc2N=C2CCCN21 (configuration not stated) | -5.6% | 2.7% | 10.4µM* | -7.3% | ? | 8.28µM*
COc1ccc(NC(=O)CCc2nnc3n(CC(C)C)c(=O)c4ccccc4n23)cc1 | . | 21.6% | . | . | . | .
Cc1cccc(NS(=O)(=O)c2cccc(C(=O)N3CCC3)c2)c1 | 2.8% | -8.7% | 3.9% | -21.4% | 2.7% | -14.8%
C#CCOCCOCCOCCNc1nc(N2CCN(C(=O)CCCCCCCCCCNC(=O)Cn3cc(CCCCCN)nn3)CC2)nc(N2CCN(C(=O)CCCCCCCCCCNC(=O)Cn3cc(CCCCCN)nn3)CC2)n1 | ? | -2.4% | 6.57µM* | 351.1% | 10.6%[8.37 µM] | 1.65µM*
CN1C(=O)C(C)(C)c2cc(S(=O)(=O)N3CCCC(C(=O)NCc4ccc(F)cc4)C3)ccc21 (configuration not stated) | -4.5% | ? | 10.4µM* | 106.1% | ? | ?
CC[C@H](C)[C@@H](C(=O)NCCCCCCCCCCC(=O)N1CCNCC1)n1cc(CCCCN=C(N)N)nn1 | -2.3% | 1.8% | 2.33µM* | 35.9% | 7.4% | 2.94µM*

Screening data (PubChem BioAssay)
